Results filed as inconclusive are left out. Calls of active or inactive are those of the source. Calls come from the whole dose curve; as a rule, active = well fitted curve in the direction sought with a large enough effect; inconclusive = small, poorly fitted or top-dose-only effect, or another doubt; inactive = no such curve, though single readings can be large; an effect the other way counts as inactive or inconclusive.
How the values were obtained:
[1] = qHTS of pediatric cancer cell lines to identify multiple opportunities for drug repurposing: Primary screen for BT-37 cells (AID 1347094); note: series mostly up to about 57 µM
Method in brief: (§1)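 Luminescence from CellTiter-Glo served as readout of metabolically active cells after 48 h compound exposure. Titrations: MIPE 11-point, from 0.78 nM; NPC 8-point, from 0.59 nM (final). Concentration-response curves came straight from the primary screen.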

[2] = qHTS of pediatric cancer cell lines to identify multiple opportunities for drug repurposing: Primary screen for NB-EBc1 cells (AID 1347095)
Method in brief: as §1

[3] = qHTS of pediatric cancer cell lines to identify multiple opportunities for drug repurposing: Primary screen for U-2 OS cells (AID 1347096); note: nearly all actives have a fitted effect of over 50% in size
Method in brief: (§2)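 Cells (500-1,000/well) in growth media were settled 5 h at 37 degrees C, then given compounds for 48 h. Viability was read as CellTiter-Glo luminescence. Primary runs used MIPE at 11 points (0.78 nM-46 µM) and NPC at 8 points (0.59 nM-46 µM); follow-ups used 11 points.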

[4] = qHTS of pediatric cancer cell lines to identify multiple opportunities for drug repurposing: Primary screen for SK-N-SH cells (AID 1347098);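 note: DMSO served as neutral control and bortezomib at 2.3 µM as positive control; nearly all actives have a fitted effect of over 65% in size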
Method in brief: (§3)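 Cells (500-1,000/well) rested 5 h, then received compounds for 48 h; metabolically active cells were measured by CellTiter-Glo luminescence. Final concentrations spanned up to 46 µM (MIPE, 11-point) or 0.59 nM-46 µM (NPC, 8-point) in primary screens, 11-point in follow-ups.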

[5] = qHTS of pediatric cancer cell lines to identify multiple opportunities for drug repurposing: Primary screen for NB1643 cells (AID 1347099); note: nearly all actives have a fitted effect of over 50% in size
Method in brief: as §1

[6] = qHTS of pediatric cancer cell lines to identify multiple opportunities for drug repurposing: Primary screen for LAN-5 cells (AID 1347100)
Method in brief: as §2

[7] = qHTS of pediatric cancer cell lines to identify multiple opportunities for drug repurposing: Primary screen for BT-12 cells (AID 1347101); note: nearly all actives have a fitted effect of over 25% in size
Method in brief: as §3

[8] = qHTS of pediatric cancer cell lines to identify multiple opportunities for drug repurposing: Primary screen for Rh18 cells (AID 1347102); note: nearly all actives have a fitted effect of over 65% in size
Method in brief: as §2

[9] = qHTS of pediatric cancer cell lines to identify multiple opportunities for drug repurposing: Primary screen for OHS-50 cells (AID 1347103); note: nearly all actives have a fitted effect of over 40% in size
Method in brief: as §3

Measured: Potency

C[C@@H]1CN(C2CCC(C#N)(c3ccc(F)cc3)CC2)CC[C@]1(C(=O)O)c1ccccc1 (stereo partly drawn)
inactive: all assays above

CCOC(=O)NC(C)(C)Cc1ccc(Cl)cc1
inactive: all assays above

NC(=O)OCCCc1ccccc1
not listed: [8]
inactive: all other assays above

O=C(O)CCCCCCNC1c2ccccc2CCc2ccccc21
not listed: [8]
inactive: all other assays above

CCCCC1C(=O)NC(=O)N(C2CCCCC2)C1=O (stereo not drawn)
inactive: all assays above

CCS(=O)(=O)C(C)(C)S(=O)(=O)CC
not listed: [6]
inactive: all other assays above

CC(C)=C[C@@H]1[C@@H](C(=O)OCc2coc(Cc3ccccc3)c2)C1(C)C
not listed: [6] | [9]
inactive: all other assays above

COc1ccc(OC)c(CC(C)N)c1 (stereo not drawn)
inactive: all assays above

O=C(N[C@@H]1N=C(c2ccccc2F)c2cccc3c2N(CC3)C1=O)c1cc2ccccc2[nH]1
not listed: [4]
inactive: all other assays above

Cc1nc2ccccc2c(=O)n1-c1ccccc1Cl
not listed: [4] | [8] | [9]
inactive: all other assays above

CN(C)C(=O)Oc1cc(OC(=O)N(C)C)cc(C(O)CNC(C)(C)C)c1 (stereo not drawn)
inactive: all assays above

CCC1(c2ccccc2)CCC(=O)NC1=O (stereo not drawn)
inactive: all assays above

CNC(C)Cc1ccc2c(c1)OCO2 (stereo not drawn)
inactive: all assays above

COc1ccc(C(=O)N2CCCC2=O)cc1
not listed: [8]
inactive: all other assays above

CNC(C)Cc1ccccc1OC (stereo not drawn)
inactive: all assays above

CN1C(=O)CN=C(c2ccccc2)c2cc([N+](=O)[O-])ccc21
inactive: all assays above

CN1C2CCC(C)(C)C1CC(OC(=O)C(O)(c1cccs1)c1cccs1)C2 (stereo not drawn)
not listed: [4] | [8] | [9]
inactive: all other assays above

ClCc1cccc(Cl)c1
inactive: all assays above

C[C@@H]1CC[C@H]2[C@@H](C)C(=O)O[C@@H]3O[C@@]4(C)CC[C@@H]1[C@]32OO4
not listed: [7]
inactive: all other assays above

C[C@]12CC[C@H]3[C@@H](CCC4=CC(=O)CC[C@@H]43)[C@@H]1CC[C@@H]2O
not listed: [4] | [6] | [9]
inactive: all other assays above

COc1ccc(CN2CCNCC2)c(OC)c1OC
inactive: all assays above

COP(=S)(OC)Oc1ccc(S(N)(=O)=O)cc1
not listed: [6]
inactive: all other assays above

CCC1(c2cccc(O)c2)CCCCN(C)C1 (stereo not drawn)
not listed: [6]
inactive: all other assays above

Nc1ccccc1C(=O)OCC(O)CO (stereo not drawn)
not listed: [6]
inactive: all other assays above

CC(C)(C)OC(=O)c1ncn2c1[C@@H]1CCCN1C(=O)c1c(Br)cccc1-2
not listed: [6] | [8]
inactive: all other assays above

Source: PubChem BioAssay (NCATS)
